About 79,000 compounds went through this panel and 15% of them were active in at least one assay; those are over-represented in the sample as a whole. Rule as the data show it: active = growth inhibition above about 70%; inactive = the rest.
Experiments:
[1] = NCI Yeast Anticancer Drug Screen. Data for the rad50 strain (AID 155);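 also: 0% = growth of vehicle-only cultures of the same strain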; conditions: S. cerevisiae rad50 strain growth inhibition; at 50.0 µM; active compounds read high
Outline: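 Cells are treated with compound, grown, and their growth is then scored against vehicle-only cultures of the same repair-deficient yeast strain.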

[2] = NCI Yeast Anticancer Drug Screen. Data for the mec2-1 strain (AID 157); conditions: S. cerevisiae mec2-1 strain, at 50.0 µM, active compounds read high
Outline: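 Test agents were screened against the mec2-1 yeast strain, with defined DNA repair or cell cycle alteration. Growth was scored as inhibition against vehicle-only controls.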

[3] = NCI Yeast Anticancer Drug Screen. Data for the sgs1 mgt1 strain (AID 161);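 also: 0% = growth of cultures given vehicle only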; conditions: S. cerevisiae sgs1 mgt1 strain, at 50.0 µM, active compounds read high
Outline: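 Inhibition of yeast growth, normalised to vehicle-treated controls, is reported for a strain bearing genetic alterations in DNA damage repair.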

[4] = NCI Yeast Anticancer Drug Screen. Data for the cln2 rad14 strain (AID 165);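 also: 0% = growth equal to vehicle treated cultures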; conditions: S. cerevisiae cln2 rad14 strain, at 50.0 µM, active compounds read high
Outline: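 Growth of compound-exposed yeast (cln2 rad14 genotype) measured and expressed as inhibition relative to vehicle.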

[5] = NCI Yeast Anticancer Drug Screen. Data for the bub3 strain (AID 167); conditions: S. cerevisiae bub3 mutant strain, at 50.0 µM, active compounds read high
Outline: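 Part of a panel of yeast mutants defective in DNA damage repair or cell cycle regulation. Each strain is grown with compound, and inhibition is calculated relative to solvent-treated cultures.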

[6] = NCI Yeast Anticancer Drug Screen. Data for the mlh1 rad18 strain (AID 175); conditions: S. cerevisiae mlh1 rad18 strain growth inhibition; at 50.0 µM; active compounds read high
Outline: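 In this whole-cell yeast screen, a strain with altered DNA damage repair is challenged with compound, and its growth is measured against matched vehicle-treated controls.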

Measured: growth inhibition

CC1OC(n2ccc(=O)[nH]c2=O)C=C(OC(=O)c2ccccc2)C1=O (stereo not drawn)
inactive: [1] 12.2% | [2] -12.2% | [3] -11.4% | [4] -7% | [5] -9.55% | [6] 3.4%

O=C(CNC(=O)OCc1ccccc1)NCCNCCNC(=O)CNC(=O)OCc1ccccc1
inactive: [1] -26.9% | [2] 6.7% | [3] -5.65% | [4] 36.2% | [5] 8.45% | [6] -0.4%

Cc1ccc(CCCC(=O)O)c2ccc3ccccc3c12
inactive: [1] 4.15% | [2] 2.4% | [3] 8.6% | [4] -9.4% | [5] 4.3% | [6] 3.55%

O=C(O)COc1ccccc1C1CCCCC1
inactive: [1] 0.15% | [2] 7.6% | [3] 6.25% | [4] -4.9% | [5] -18.6% | [6] -2.2%

C=CCOC(=O)C1CC(C)=CC(C)C1C (stereo not drawn)
inactive: [1] 23.5% | [2] 3.6% | [3] -13.7% | [4] -46.4% | [5] -12.1% | [6] 5.2%

CCc1cc(Cc2cc(CC)c(NC(=O)C(=O)CC(=O)c3sc(-c4cccnc4)nc3C)c(CC)c2)cc(CC)c1NC(=O)C(=O)CC(=O)c1sc(-c2cccnc2)nc1C
inactive: [1] -26.8% | [2] -26.9% | [3] -27.8% | [4] -0.05% | [5] -35.9% | [6] -19.8%

CCCCN(CCCC)CC(O)c1cc(-c2ccc(Cl)cc2)nc2c(Cl)cc(Cl)cc12 (stereo not drawn)
inactive: [1] 26.4% | [2] 5.05% | [3] 10.3% | [4] 18.1% | [5] 0.45% | [6] 28.9%

Clc1ccc(SCSc2ccc(Cl)cc2)cc1
inactive: [1] 16.8% | [2] -7.35% | [3] 6.5% | [4] -33.5% | [5] 6.45% | [6] -0.85%

— PubChem BioAssay (NCI)
